Data on 13 compounds can be found in PubChem BioAssay (NCI).

About 83,000 compounds went through this panel and 20% of them were active in at least one assay; those are over-represented in the sample as a whole.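 Testing used 96-well plates and a 48-hour single-concentration exposure. Example: -40 means 40% of the starting cells died.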 Unmarked numbers belong to inactive results. Activity calls are given as the source filed them. The calls were made as follows: active = growth percent below 10; inactive = the rest.

Common to all, as to assay: NCI-60 one-dose screen, 48 h (100 = growth as untreated, 0 = no growth, -100 = all killed)
Common to all, as to details: 10 µM unless noted

Experiment [1] has as its system SR leukemia.
Experiment [2] concerns RPMI-8226 leukemia.
For experiment [3], the system named is OVCAR-8 ovarian.
The subject of experiment [4] is OVCAR-5 ovarian.
Experiment [5] concerns OVCAR-4 ovarian.
Experiment [6] deals with SK-OV-3 ovarian.
Experiment [7] concerns IGROV1 ovarian.
Experiment [8] deals with OVCAR-3 ovarian.
In experiment [9] the test system is HS 578T breast.
Experiment [10] deals with NCI/ADR-RES ovarian.

With `COc1ccc2nc3ccc(OC)cc3c(SCCCN)c2c1`, the growth in experiment [1] is -30.8% (active); in experiment [2], -22.7% (active); in [3], 76.1%; in experiment [4] it was 83.2%; in experiment [5], 63.9%; in experiment [6], 95%. Also, the growth in experiment [7] is 97.2%; in experiment [8] it was 71.3%; in experiment [9], 89.7%; in experiment [10] it was 86.9%.

On to `COCCn1c(-c2csc(-c3cn(C)c4ccc(OC)cc34)n2)cc2cccnc21`, for which the growth in experiment [1] is 18.4%; in [2], 65.4%; in experiment [3] it was 59.7%; in experiment [4], 79.9%; in experiment [5], 55.9%; in experiment [6] it was 65.2%. The growth is 94.5% in experiment [7], 65.5% in experiment [8], 58.5% in experiment [9] and 46.4% in experiment [10].

For the compound `Cc1nn(-c2ccccc2)c(Oc2ccccn2)c1-c1nc2ccccc2s1`, the growth is 33.9% in experiment [1]; 97.5% in experiment [2]; 102% in [3]; 93.4% in [4]; 98.7% in experiment [5]; 97.5% in [6]. Further, the growth in [7] was 90.6%; in experiment [8] it was 102%; in experiment [9], 110%; in experiment [10] it was 98.1%.

Take `Oc1c(Cl)cc(Cl)cc1/C=N/Nc1nnc(N/N=C/c2cc(Cl)cc(Cl)c2O)c2ccccc12`: the growth in [1] was 3.92% (active); in experiment [2], 0.393% (active); in experiment [3], 17.4%; in experiment [4] it was 40.4%; in experiment [5], 8.13% (active); in experiment [6], 29.3%. Moreover, the growth in [7] is 13.1%; in experiment [8], 14.1%; in [9], 31.6%; in experiment [10], 1.78% (active).

As for `CC1=C(C(=O)OC(C)C)C(c2ccc3c(c2)OCO3)NC(=S)N1` (stereo not given), the growth is 103% in [1]; 87.7% in experiment [2]; 102% in experiment [3]; 105% in experiment [4]; 98.4% in [5]; 105% in experiment [6]. Besides, the growth in experiment [7] was 99.9%; in [8], 121%; in experiment [9] it was 97.3%; in [10], 101%.

For `Cc1cc2c([nH]1)CSc1cc(S(=O)(=O)c3ccccc3)c(=O)[nH]c1-2`, the growth in experiment [1] is 12.8% [100 µM]; in experiment [2], 21.3% [100 µM]; in [3], 24.3% [100 µM]; in experiment [4], 69.9% [100 µM]; in experiment [5], 43.1% [100 µM]; in [6], 22% [100 µM]. Besides, the growth is 42.6% [100 µM] in experiment [7], -15.6% [100 µM] (active) in experiment [8], 47.5% [100 µM] in experiment [9] and 15.7% [100 µM] in [10].

As for `CCN(CC)CCOc1ccc(C(=C(C)c2ccc(Cl)cc2)c2ccc(OCCN(CC)CC)cc2)cc1`, the growth in experiment [1] is -54.4% (active); in experiment [2], -49.8% (active); in [3] it was -47.1% (active); in experiment [4], -84.1% (active); in experiment [5] it was -62.1% (active); in [6], -79.9% (active). Moreover, the growth is -86.9% (active) in experiment [7], -70.5% (active) in experiment [8], -52.5% (active) in experiment [9] and -68.2% (active) in experiment [10].

As for `Cc1ccc(-c2cc(-c3ccc(Cl)cc3)nc(NC(=O)c3cccnc3)n2)cc1`, the growth in experiment [1] is 89.1%; in experiment [2], 86.3%; in experiment [3], 103%; in [4], 102%; in experiment [5], 100%; in [6], 109%. Moreover, the growth was 102% in experiment [7], 115% in experiment [8], 103% in [9] and 104% in [10].

`Cn1cc(-c2csc(-c3c[nH]c4ccc(Br)cc34)n2)c2cnccc21`: the growth in experiment [1] was -30.9% (active); in [2] it was -40.3% (active); in experiment [3], -60.5% (active); in experiment [4], -95.7% (active); in experiment [5] it was -84.8% (active); in [6], -95.5% (active). Also, the growth in [7] is -77.8% (active); in experiment [8], -91.9% (active); in [9], -60.5% (active); in experiment [10], -69.2% (active).

Regarding `Cc1ccc(NC(=S)NNC(=S)NNc2ccccc2)cc1C`, the growth in experiment [1] is 56.8%; in [2], 78.9%; in experiment [3], 98.2%; in experiment [4], 105%; in [5], 114%; in experiment [6], 104%. The growth is 98.5% in experiment [7], 73.9% in experiment [8], 94.4% in [9] and 110% in experiment [10].

Take `O=C1/C(=C/c2ccccc2Br)COc2ccc(O)c(O)c21`: the growth was 14.7% in [1]; 1.07% (active) in experiment [2]; 9.72% (active) in [3]; 31.4% in experiment [4]; 48.2% in experiment [5]; 74.7% in experiment [6]. Further, the growth was -19.4% (active) in [7], 8.7% (active) in experiment [8], 25.2% in [9] and 7.97% (active) in experiment [10].

As for `Cc1nc2sc(C(=O)Nc3cccc(Cl)c3C)c(N)c2cc1C(=O)c1ccccc1`, the growth was 19.8% in experiment [1]; 6.33% (active) in experiment [2]; 9.81% (active) in [3]; 31.1% in experiment [4]; 63.3% in [5]; 3.83% (active) in [6]. Further, the growth in [7] was 28.6%; in experiment [8], -19.1% (active); in experiment [9], 12.2%; in [10], 4.5% (active).

As to `O=C1c2c(c3c4ccc(Br)cc4oc3c3[nH]c4ccccc4c23)C(=O)N1O`, the growth in [1] was 8.52% (active); in experiment [2] it was 3.91% (active); in experiment [3] it was 47.6%; in experiment [4], 95.9%; in experiment [5], 66%; in [6], 79.1%. In addition, the growth in experiment [7] was 25.3%; in experiment [8] it was 21.3%; in [9], 18%; in experiment [10] it was 56.2%.
